Results taken from PubChem BioAssay AID449762 (Southern Research Specialized Biocontainment Screening …, 2010).
The whole screen tested about 330,000 compounds, of which about 1,900 (0.58%) were called active. Inconclusive results (about 4%) are left out. Not all results are given here. Entries with a potency or affinity are not part of this list. A number with no mark means an inactive call. No stated cut-off is given here; in the data, inconclusive means inhibition above about 70% without an active follow-up result; inactive means below that.

Assay: M. tuberculosis growth inhibition, HTS (AID 449762);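 further: bacterial growth assessed after seven days of incubation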
Settings: M. tuberculosis H37Rv growth inhibition, 7H9 media; at 25 µM; stronger effect = higher value
In the case of `COc1ccc(CN(C)C(=O)c2ccc(NC(=O)CC3SC(N4CCCC4)=NC3=O)cc2)c(OC)c1` (stereo unspecified), the inhibition is reported as 7.53%. For `CC1CC(C)(C)CC2(C1)NC(=O)N(CC(=O)Nc1ccc(N3CCCCC3)cc1)C2=O` (stereo unspecified), the inhibition was 5.59%. `C=C(C)CNC(=S)NN=C1c2ccccc2-c2ccccc21` gave an inhibition of 12.3%. `CC(C)NC(=S)NN=C1c2ccccc2-c2ccccc21` gave an inhibition of -0.95%. `Cc1cc2c(cc(C(=O)O)n2C)s1` gave an inhibition of -1.98%. With `CCN(CC)CCNC(=O)c1cc2c(-c3ccc(Cl)cc3)nn(C)c2s1` the inhibition was 7.68%. Work on `CCN(CC)CCCNC(=O)c1cc2c(-c3ccc(Cl)cc3)nn(C)c2s1` yielded an inhibition of 47.1%. Work on `Clc1ccc(-c2cc3ccccc3nc2N2CCOCC2)cc1` yielded an inhibition of 48.3%. `c1ccc(-c2cc3ccccc3nc2N2CCCC2)cc1` showed an inhibition of 4.32%. Work on `Cc1ccc(NC(=O)COC(=O)CCc2ccc(S(=O)(=O)N3CCOCC3)cc2)cc1F` yielded an inhibition of 2.39%. Work on `O=C(O)c1ccccc1C(=O)NC1CCCCNC1=O` (stereo unspecified) yielded an inhibition of -1.29%. `OCCNCC(O)Cn1ccc2ccccc21` (stereo unspecified) gave an inhibition of -2.23%. Work on `OC(CNc1ccccc1)Cn1ccc2ccccc21` (stereo unspecified) yielded an inhibition of 12.2%. With `CC(=O)c1ccc(C(=O)NC2CCCN(Cc3ccccc3F)C2)s1` (stereo unspecified) the inhibition was -25.9%. `Cc1cc(C)cc(NC(=O)CCn2cnc3cc(C)c(C)cc32)c1` showed an inhibition of 62.6%. Compound `COc1ccc(/C=C2\Cc3ccccc3C2=O)cc1OC` has an inhibition of 5.99%. In the case of `COc1ccc(C=C2C(=O)OC(C)(C)OC2=O)cc1OC`, the inhibition is reported as 5.49%. With `CNC(=O)C(=O)NCC(c1cccs1)S(=O)(=O)c1ccc(F)cc1` (stereo unspecified) the inhibition was -2.67%. `Cc1ccc(C)c(N2CCN(C(=O)c3ccc(NC4=NC5CS(=O)(=O)CC5S4)cc3)CC2)c1` (stereo unspecified) showed an inhibition of -1.31%. Compound `N#CC(C(=O)Nc1cccc(Cl)c1)=C1Nc2ccccc2N1` has an inhibition of 2.4%. With `N#CC(C(=O)Nc1ccc(Cl)cc1)=C1Nc2ccccc2N1` the inhibition was 1.22%. `O=C(CCCN1C(=O)S/C(=C\C=C\c2ccccc2)C1=O)Nc1ccc(C(=O)O)cc1` showed an inhibition of -3.27%. Compound `O=C(COc1ccc(C(=S)N2CCOCC2)cc1Cl)Nc1ccccc1Cl` has an inhibition of 6.58%. In the case of `O=C(NNC(=O)C1CCN(S(=O)(=O)c2ccccc2C(F)(F)F)CC1)c1ccccc1O`, the inhibition is reported as 6.28%. `COc1cccc(N2CCN(C(=O)CCNS(=O)(=O)c3ccc4c(c3)c(=O)n(C)c(=O)n4C)CC2)c1` showed an inhibition of -0.56%. `CCC(CC)c1nnc(NC(=O)c2cc([N+](=O)[O-])ccc2N2CCCCC2)s1` gave an inhibition of 9.65%. Work on `Cc1ccc(Nc2nc(N)nc(CN3CCN(C)CC3)n2)cc1` yielded an inhibition of -7.52%. Work on `COc1ccc(Nc2nc(N)nc(CN3CCc4ccccc4C3)n2)cc1` yielded an inhibition of 7.44%. `CCC(C)c1ccc(OCC(=O)O)cc1` (stereo unspecified) gave an inhibition of -1.06%. Work on `COC(=O)c1ccc(COC(=O)c2ccc(CO)cc2)o1` yielded an inhibition of 9.22%. With `CCOc1cc(C(N)=O)cc(Br)c1OC` the inhibition was -2.81%. With `CC(C)COC(=O)NCCCOC(=O)Nc1ccccc1` the inhibition was 2.06%. `Cc1ccc(C)c(NC(=O)CCc2c(C)nn(-c3ccc(N4CCCCC4)nn3)c2C)c1` showed an inhibition of -0.31%. In the case of `COc1ccccc1CNC(=O)CSc1nc(C)cs1`, the inhibition is reported as -6.19%. Compound `CN(CCOc1ccc(Cl)cc1)C(=O)CN1C(=O)NC2(CCCC2)C1=O` has an inhibition of -10.9%. `Fc1ccc(OCCOCCN2CCNCC2)cc1` showed an inhibition of -3.98%. `COc1ccc(C[C@H]2CN3C(=NC[C@H]3C)N2CCNC(=O)CCC2CCCCC2)cc1` showed an inhibition of 2.73%. Compound `COc1ccc(C[C@H]2CN3C(=NC[C@@H]3C)N2CCNC(=O)CCC2CCCCC2)cc1` has an inhibition of -0.84%. Work on `O=C1C(Cc2ccccc2)Nc2ncnc(N3CCN(c4ccccc4)CC3)c2N1Cc1ccc(Br)cc1` (stereo unspecified) yielded an inhibition of 0.68%. With `COc1ccc(C2CC(=O)C3=C(C2)Nc2ccccc2N(C(C)=O)C3c2ccco2)cc1` (stereo unspecified) the inhibition was -14%. `O=C(c1ccc(F)cc1)C(CN1CCOCC1)c1ccccc1` (stereo unspecified) showed an inhibition of 3.13%. Compound `CC(CN1CCOCC1)C(=O)c1ccccc1` (stereo unspecified) has an inhibition of 3.78%. Compound `COc1ccc(C(NC(=O)c2cccc(F)c2)c2ccccc2)cc1` (stereo unspecified) has an inhibition of -16.4%. Work on `C=CCn1cnc2c(nnn2-c2cc(C)cc(C)c2)c1=O` yielded an inhibition of 7.46%. Work on `Cc1ccc(C(=O)NN(CCC(=O)NC(C)(C)C)C2=NS(=O)(=O)c3ccccc32)cc1` yielded an inhibition of 3.72%. For `CC1(C)CC(NC(=O)c2cccc(S(=O)(=O)N(Cc3ccccc3)c3ccccc3)c2)CC(C)(C)N1`, the inhibition was -5.74%. Work on `O=C(O)c1ccc(Cl)c(S(=O)(=O)N(Cc2ccccc2)c2ccccc2)c1` yielded an inhibition of -3.72%. With `Cc1nn(CCCC(=O)N2CCN(c3ccc(F)cc3)CC2)c(C)c1[N+](=O)[O-]` the inhibition was 2.18%. With `CCC(C)(C)c1ccc(OCC(=O)N(C)C)c(C(C)(C)CC)c1` the inhibition was -12.9%. For `Cc1cc[n+](CC[n+]2ccc(C)cc2)cc1`, the inhibition was -0.82%. Compound `CCc1ccc(C(=O)Nc2ccc3nc(C)ccc3c2)cc1` has an inhibition of 0.01%. Compound `CCc1nc2ccccc2c(C(=O)Nc2cccc(C)c2)c1C` has an inhibition of 7.7%. For `CCc1nc2ccccc2c(C(=O)Nc2ccc(C)cc2)c1C`, the inhibition was 4.44%. For `CCOC(=O)C1CCCN(CC(O)COc2cccc(C)c2)C1` (stereo unspecified), the inhibition was -3.72%. `COc1ccccc1C(=O)N/C(=C\c1ccccc1)C(=O)NC(Cc1ccccc1)C(=O)O` (stereo unspecified) showed an inhibition of -6.9%. `Cc1ccc(NC(=O)CSCC(=O)N=c2sccn2C)cc1` showed an inhibition of -9.96%. Compound `CCc1nc2c(c(=O)c3ccccc3n2C)c(=O)n1C1CCCCCC1` has an inhibition of 6.04%. Compound `Cc1nc2c(c(=O)c3ccccc3n2C)c(=O)n1C1CCCCCC1` has an inhibition of -2.45%. For `COc1ccc(OC)c(S(=O)(=O)N2CCCCC2C(=O)O)c1` (stereo unspecified), the inhibition was -12.8%. Work on `COc1ccccc1N1CCN(CCCCOc2c(OC)cccc2OC)CC1` yielded an inhibition of 4.13%. In the case of `COc1ccccc1OCCCCN1CCN(c2ccccc2OC)CC1`, the inhibition is reported as -3.03%.
